The full ranking holds about 16,000 sequences; the median of “rpm ratio (pull-down/input)” is about 0.94, and the highest 2% start at about 1.7. Shown is part of a subset that was picked to be rich in the highest values.

The assay has as its target T1, MBP-FoxP1dN (Mus musculus, UniProt P58462 326-579).
T1 sequence: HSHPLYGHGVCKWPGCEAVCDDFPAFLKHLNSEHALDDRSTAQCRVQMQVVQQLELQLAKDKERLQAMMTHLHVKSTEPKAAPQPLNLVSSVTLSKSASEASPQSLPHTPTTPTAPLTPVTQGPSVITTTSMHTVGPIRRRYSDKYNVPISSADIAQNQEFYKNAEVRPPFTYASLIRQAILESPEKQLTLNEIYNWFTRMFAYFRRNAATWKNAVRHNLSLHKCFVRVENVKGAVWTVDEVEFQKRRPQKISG
The assay is described as follows: PD-seq (MBP pull-down with sequencing); 20 mM Tris-HCl pH 7.5, 100 mM NaCl, 1.5 mM MgCl2, 0.4 uM protein, 0.1 uM dsDNA library, 30 min, room temperature, amylose pull-down; high values mean tight binding. Particulars: protein: recombinant; tags: His6-MBP; chain copies: 2; dsDNA, one strand shown. A digest of the protocol:
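E. coli-expressed mouse FoxP3 or FoxP1 fragment, N-terminus removed and tagged with His6-MBP, was used at 0.4 µM against 0.1 µM of a Klenow-filled degenerate double-stranded DNA library. After 30 min at room temperature in Tris pH 7.5 buffer with NaCl and MgCl2, complexes were pulled down on amylose resin and washed three times. Binding is pull-down over input reads-per-million enrichment from pooled replicates of the proteinase K-released, PCR-barcoded, Illumina-sequenced DNA.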
Take “GATGATTGTTCTCCCAGCTGATGAATTAATTGAGTCGAGTAAACAAATTTTCCTAATCTTTCTGTTCAAGCGCCATCTAC”: the binding signal is 0.932 RPM ratio (pull-down/input).
Take “GATGATTGTTCTCCCAGCTGATGAATTGTTGATATCGAGTAAACAAATTTTCCTAATCTTTCTGTTCAAGCGCCATCTAC”: the binding signal was 2.16 RPM ratio (pull-down/input).
On to “GATGATTGTTCTCCCAGCTGATGAATTGCAGTTGTCGAGTAAACAAATTTTCCTAATCTTTCTGTTCAAGCGCCATCTAC”, for which the binding signal is 1.34 RPM ratio (pull-down/input).
Under “GATGATTGTTCTCCCAGCTGATGAATTTCTGTTGTCGAGTAAACAAATTTTCCTAATCTTTCTGTTCAAGCGCCATCTAC” stands 2.16 RPM ratio (pull-down/input).
Take “GATGATTGTTCTCCCAGCTGATGAATTGTTTACATCGAGTAAACAAATTTTCCTAATCTTTCTGTTCAAGCGCCATCTAC”: the binding signal is 2.91 RPM ratio (pull-down/input).
In the case of “GATGATTGTTCTCCCAGCTGATGAATTATTCTAATCGAGTAAACAAATTTTCCTAATCTTTCTGTTCAAGCGCCATCTAC”, the binding signal is 1.2 RPM ratio (pull-down/input).
As for “GATGATTGTTCTCCCAGCTGATGAATTACCGCGATCGAGTAAACAAATTTTCCTAATCTTTCTGTTCAAGCGCCATCTAC”, the binding signal was 0.929 RPM ratio (pull-down/input).
As for “GATGATTGTTCTCCCAGCTGATGAATTTCTAGCATCGAGTAAACAAATTTTCCTAATCTTTCTGTTCAAGCGCCATCTAC”, the binding signal was 1.06 RPM ratio (pull-down/input).
In the case of “GATGATTGTTCTCCCAGCTGATGAATTGACTACATCGAGTAAACAAATTTTCCTAATCTTTCTGTTCAAGCGCCATCTAC”, the binding signal is 1.22 RPM ratio (pull-down/input).
With “GATGATTGTTCTCCCAGCTGATGAATTCGGCTCCTCGAGTAAACAAATTTTCCTAATCTTTCTGTTCAAGCGCCATCTAC”, the binding signal is 0.747 RPM ratio (pull-down/input).
Under “GATGATTGTTCTCCCAGCTGATGAATTATCTACATCGAGTAAACAAATTTTCCTAATCTTTCTGTTCAAGCGCCATCTAC” stands 1.12 RPM ratio (pull-down/input).
Regarding “GATGATTGTTCTCCCAGCTGATGAATTATCGATATCGAGTAAACAAATTTTCCTAATCTTTCTGTTCAAGCGCCATCTAC”, the binding signal is 1.08 RPM ratio (pull-down/input).
Under “GATGATTGTTCTCCCAGCTGATGAATTATTTGCTTCGAGTAAACAAATTTTCCTAATCTTTCTGTTCAAGCGCCATCTAC” stands 1.56 RPM ratio (pull-down/input); under “GATGATTGTTCTCCCAGCTGATGAATTCGGGTTCTCGAGTAAACAAATTTTCCTAATCTTTCTGTTCAAGCGCCATCTAC”, 0.806 RPM ratio (pull-down/input); under “GATGATTGTTCTCCCAGCTGATGAATTGTTTGTTTCGAGTAAACAAATTTTCCTAATCTTTCTGTTCAAGCGCCATCTAC”, 2.72 RPM ratio (pull-down/input).
With “GATGATTGTTCTCCCAGCTGATGAATTTATTGTGTCGAGTAAACAAATTTTCCTAATCTTTCTGTTCAAGCGCCATCTAC”, the binding signal was 1.88 RPM ratio (pull-down/input).
For “GATGATTGTTCTCCCAGCTGATGAATTTCTAATCTCGAGTAAACAAATTTTCCTAATCTTTCTGTTCAAGCGCCATCTAC” the value was 0.82 RPM ratio (pull-down/input); for “GATGATTGTTCTCCCAGCTGATGAATTTGTGTGTTCGAGTAAACAAATTTTCCTAATCTTTCTGTTCAAGCGCCATCTAC”, 1.59 RPM ratio (pull-down/input); for “GATGATTGTTCTCCCAGCTGATGAATTTATTCTTTCGAGTAAACAAATTTTCCTAATCTTTCTGTTCAAGCGCCATCTAC”, 1.34 RPM ratio (pull-down/input).
For “GATGATTGTTCTCCCAGCTGATGAATTCTTTGTCTCGAGTAAACAAATTTTCCTAATCTTTCTGTTCAAGCGCCATCTAC” the value was 0.931 RPM ratio (pull-down/input).
For the sequence “GATGATTGTTCTCCCAGCTGATGAATTGTCTTATTCGAGTAAACAAATTTTCCTAATCTTTCTGTTCAAGCGCCATCTAC”, the binding signal is 1.18 RPM ratio (pull-down/input).
For “GATGATTGTTCTCCCAGCTGATGAATTCAACTAGTCGAGTAAACAAATTTTCCTAATCTTTCTGTTCAAGCGCCATCTAC”, the binding signal was 0.877 RPM ratio (pull-down/input).
Under “GATGATTGTTCTCCCAGCTGATGAATTTTTTGTCTCGAGTAAACAAATTTTCCTAATCTTTCTGTTCAAGCGCCATCTAC” stands 0.905 RPM ratio (pull-down/input); under “GATGATTGTTCTCCCAGCTGATGAATTATCATCATCGAGTAAACAAATTTTCCTAATCTTTCTGTTCAAGCGCCATCTAC”, 1.12 RPM ratio (pull-down/input); under “GATGATTGTTCTCCCAGCTGATGAATTGCAACCATCGAGTAAACAAATTTTCCTAATCTTTCTGTTCAAGCGCCATCTAC”, 1.45 RPM ratio (pull-down/input).
For “GATGATTGTTCTCCCAGCTGATGAATTTCTGTTATCGAGTAAACAAATTTTCCTAATCTTTCTGTTCAAGCGCCATCTAC” the value was 1.69 RPM ratio (pull-down/input).
For “GATGATTGTTCTCCCAGCTGATGAATTAAACTCCTCGAGTAAACAAATTTTCCTAATCTTTCTGTTCAAGCGCCATCTAC” the value was 0.846 RPM ratio (pull-down/input); for “GATGATTGTTCTCCCAGCTGATGAATTTTTCTATTCGAGTAAACAAATTTTCCTAATCTTTCTGTTCAAGCGCCATCTAC”, 0.984 RPM ratio (pull-down/input); for “GATGATTGTTCTCCCAGCTGATGAATTGTGTTTTTCGAGTAAACAAATTTTCCTAATCTTTCTGTTCAAGCGCCATCTAC”, 2.33 RPM ratio (pull-down/input).
With “GATGATTGTTCTCCCAGCTGATGAATTCTCATATTCGAGTAAACAAATTTTCCTAATCTTTCTGTTCAAGCGCCATCTAC”, the binding signal is 0.94 RPM ratio (pull-down/input).
As to “GATGATTGTTCTCCCAGCTGATGAATTATTTATCTCGAGTAAACAAATTTTCCTAATCTTTCTGTTCAAGCGCCATCTAC”, the binding signal was 1.76 RPM ratio (pull-down/input).
On to “GATGATTGTTCTCCCAGCTGATGAATTATTATTATCGAGTAAACAAATTTTCCTAATCTTTCTGTTCAAGCGCCATCTAC”, for which the binding signal is 2.52 RPM ratio (pull-down/input).
